These results are taken from PubChem BioAssay (NCI).

Each structure is given as a SMILES string. The panel holds about 83,000 compounds, 20% with a hit somewhere; the sample as a whole holds those more often.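 Each cell line was grown in a 96-well plate and treated with one concentration of compound for 48 hours. Values below 10 were considered active.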 Activity calls are given as the source filed them.

This assay relates to MALME-3M melanoma. As to the kind of experiment: NCI-60 one-dose screen, 48 h (100 = growth as untreated, 0 = no growth, -100 = all killed). The note with it: 10 µM unless noted.
Regarding `CC(=O)O[C@H]1CC[C@@]2(C)C(=CC[C@H]3[C@@H]4C[C@@H](N5CC5)[C@H](C(C)=O)[C@@]4(C)CC[C@@H]32)C1`, the growth is 98.1% (inactive).
To `CC(=O)O[C@H]1C(=O)[C@@]2(C)[C@H]([C@H](OC(=O)c3ccccc3)[C@]3(O)C[C@H](OC(=O)[C@H](OC(=O)OC[C@H]4COC(C)(C)O4)[C@@H](NC(=O)c4ccccc4)c4ccccc4)C(C)=C1C3(C)C)[C@]1(OC(C)=O)CO[C@@H]1C[C@@H]2O` belongs 27.2% (inactive); to `COC(=O)N[C@H]1CCc2c(Br)c(OC)c(OC)c(OC)c2-c2ccc(SC)c(=O)cc21`, 28.6% (inactive).
To `CC[C@H](C)[C@H](NC(=O)c1ccccn1)C(=O)N(C)[C@H](C[C@@H](OC(C)=O)c1nc(C(=O)N[C@@H](Cc2ccccc2)C[C@H](C)C(=O)OC)cs1)C(C)C` belongs 53.8% (inactive); to `Cc1cc(N(CCCl)CCCl)ccc1C=Nc1ccc(-c2csc(Cc3ccccc3)n2)cc1`, 70.8% (inactive).
For `COC(=O)[C@]12CCC(C)(C)C[C@H]1[C@H]1C(=O)C[C@@H]3[C@@]4(C)C[C@@]5(CC(C)(C)[C@@H]4CC[C@@]3(C)[C@]1(C)CC2)OO[C@@](C)(C(F)(F)F)O5`, the growth is 108% (inactive).
To `CN1CCC(c2c[nH]c3ccccc23)C1` (configuration not stated) belongs 112% (inactive); to `CCC[CH2][Sn]([CH2]CCC)([CH2]CCC)[O]c1ccc(Cl)cc1Cl`, -61.5% (active).
For `COC(=O)[C@H](C[C@H](Cc1ccccc1)NC(=O)c1csc([C@@H](C[C@H](C(C)C)N(C)C(=O)[C@@H](NC(=O)[C@H]2CCCCN2C)C(C)C)OC(C)=O)n1)NC(=O)OCc1ccccc1`, the growth was -53.7% [8.5 µM] (active).
On to `C[n+]1c(/C=C/c2ccc(N(CCCl)CCCl)cc2)sc2ccccc21`, for which the growth is 54% (inactive).
Under `CC[C@H](C)[C@H](NC(=O)C12C3C4C1C1C2C3C41NC(C)=O)C(=O)N(C)[C@H](C[C@@H](OC(C)=O)c1nc(C(=O)N[C@@H](Cc2ccccc2)C[C@H](C)C(=O)OC)cs1)C(C)C` (some centres not stated) stands 58.6% (inactive); under `CCCCCN(CCCCC)CC(O)c1cc(Cl)ccc1OC` (configuration not stated), 66.9% (inactive).
Take `C#Cc1ccc2c(c1)C(c1ccccc1)=NCC(=O)N2C`: the growth is 74.5% (inactive).
Under `CCOC(=O)CCN(C)C1=Nc2ccc(Cl)cc2C(c2ccccc2)=[N+]([O-])C1` stands 101% (inactive).
With `COC(=O)[C@@H](C)C[C@H](Cc1ccccc1)NC(=O)c1csc([C@@H](C[C@H](C(C)C)N(C)C(=O)[C@@H](NC(=O)CN(C)C)C2CC2)OC(C)=O)n1`, the growth was 69.8% (inactive).
Under `COc1cc2c(c(OC)c1OC)-c1ccc([O-])c(=O)cc1[C@@H](NC(C)=O)CC2.COc1cc2c(c(OC)c1OC)-c1ccc([O-])c(=O)cc1[C@@H](NC(C)=O)CC2.[Cu+2]` stands 52.5% (inactive).
`COc1ccc(/C=C\c2cc(OC)c(OC)c(OC)c2)c(NS(=O)(=O)c2ccc(C)cc2)c1O`: the growth was 92.2% (inactive).
On to `C=C(C)[C@@]12OC3(/C=C/C=C/CCCCC)O[C@@H]1[C@@H]1[C@@H]4O[C@]4(CO)[C@@H](O)[C@]4(O)C(=O)C(C)=C[C@H]4[C@@]1(O3)[C@H](C)[C@H]2OC(=O)c1ccccc1`, for which the growth is 88.3% (inactive).
For the compound `CC(C)CCC1(CCCl)C(=O)NC(=O)NC1=O`, the growth is 95.3% (inactive).
Under `C[C@@]1(CCCCCCCCCc2ccc(O)cc2)C[C@]2(C)OC(=O)C[C@@H]2OO1` stands 105% (inactive).
Under `COC(=O)[C@@H](C)C[C@H](Cc1ccccc1)NC(=O)c1nc([C@@H](C[C@H](C(C)C)N(C)C(=O)[C@@H](NC(=O)[C@H]2CCCN2C)C(C)C)OC(C)=O)sc1C` stands 54.4% (inactive).
As for `CCOP(=O)(NC[C@H]1O[C@](O)(CO)[C@@H](O)[C@@H]1O)OCC`, the growth is 89.1% (inactive).
With `O=C1CN=C(c2ccc(Cl)cc2)c2sccc2N1`, the growth was 97.4% (inactive).
Under `COP(=O)(OC)C(O)c1ccc(Cl)cc1` (configuration not stated) stands 101% (inactive); under `CNC(=O)Oc1ccc(N(C)C)cc1C(C)C`, 72.1% (inactive).
To `CO[C@H](C(=O)O)[C@@H]1Cc2cc3cc(OC4CC(OC5CC(O)C(O)C(C)O5)C(O)C(C)O4)c(C)c(O)c3c(O)c2C(=O)[C@H]1OC1CC(OC2CC(OC3CC(C)(O)C(O)C(C)O3)C(O)C(C)O2)C(O)C(C)O1` (some centres not stated) belongs -10.4% (active).
For `CCOC(=O)N[C@H]1CCc2c(Br)c(OC)c(OC)c(OC)c2-c2ccc(SC)c(=O)cc21`, the growth was 35.1% (inactive).
